Key:
Assay in all cases: PBM; 200 nM protein, PBS
Conditions in all cases: dsDNA, one strand shown
[1] = biological target: VAX1 (Homo sapiens, UniProt Q5SQQ9 86-172)
[2] = biological target: VAX1 (Homo sapiens, UniProt Q5SQQ9 86-172, T142I)
[3] = biological target: VAX1 (Homo sapiens, UniProt Q5SQQ9 86-172, K157R)
[4] = biological target: HOXD13 (Homo sapiens, UniProt P35453 263-343, T313A)
[5] = biological target: NKX3-2 (Homo sapiens, UniProt P78367 192-278, P234S)
[6] = biological target: NKX3-2 (Homo sapiens, UniProt P78367 192-278)
[7] = biological target: HOXC9 (Homo sapiens, UniProt P31274 178-260, R222W)
[8] = biological target: T1, NKX2-6 (Homo sapiens, UniProt A6NCS4 118-204, F151L)
T1 sequence: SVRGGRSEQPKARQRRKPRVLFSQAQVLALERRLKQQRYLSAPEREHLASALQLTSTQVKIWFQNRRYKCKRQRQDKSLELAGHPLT

[9] = biological target: HESX1 (Homo sapiens, UniProt Q9UBX0 95-180, F115L)
[10] = biological target: T2, PAX4 (Homo sapiens, UniProt O43316 9-242, R227W)
T2 sequence: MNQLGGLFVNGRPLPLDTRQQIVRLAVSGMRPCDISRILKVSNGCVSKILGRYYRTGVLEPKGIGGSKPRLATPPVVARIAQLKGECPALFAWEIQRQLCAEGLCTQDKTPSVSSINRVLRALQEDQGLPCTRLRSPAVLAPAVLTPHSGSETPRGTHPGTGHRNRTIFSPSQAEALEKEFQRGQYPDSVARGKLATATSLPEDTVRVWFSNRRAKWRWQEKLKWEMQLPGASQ

[11] = biological target: MSX2 (Homo sapiens, UniProt P35548 130-214, F161Y)
MSX2, sequence (P35548 130-214 F161Y): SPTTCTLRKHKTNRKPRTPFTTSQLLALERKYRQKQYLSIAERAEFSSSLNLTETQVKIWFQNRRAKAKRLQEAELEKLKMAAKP

HOXD13, sequence (P35453 263-343 T313A): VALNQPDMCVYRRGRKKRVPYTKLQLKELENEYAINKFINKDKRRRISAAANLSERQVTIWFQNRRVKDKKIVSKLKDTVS
VAX1 (Homo sapiens, UniProt Q5SQQ9 86-172, T142I), sequence (Q5SQQ9 86-172 T142I): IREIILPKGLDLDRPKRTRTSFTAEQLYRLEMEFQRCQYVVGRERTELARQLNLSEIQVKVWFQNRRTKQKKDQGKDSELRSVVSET
VAX1 (Homo sapiens, UniProt Q5SQQ9 86-172, K157R), sequence (Q5SQQ9 86-172 K157R): as the sequence (Q5SQQ9 86-172 T142I) above, with I57T, K72R counted along it
NKX3-2 (Homo sapiens, UniProt P78367 192-278), sequence (P78367 192-278): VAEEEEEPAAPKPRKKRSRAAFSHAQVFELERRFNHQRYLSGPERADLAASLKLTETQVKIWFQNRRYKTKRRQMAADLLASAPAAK
NKX3-2 (Homo sapiens, UniProt P78367 192-278, P234S), sequence (P78367 192-278 P234S): as the sequence (P78367 192-278) above, with P43S counted along it
VAX1 (Homo sapiens, UniProt Q5SQQ9 86-172), sequence (Q5SQQ9 86-172): as the sequence (Q5SQQ9 86-172 T142I) above, with I57T counted along it
HOXC9, sequence (P31274 178-260 R222W): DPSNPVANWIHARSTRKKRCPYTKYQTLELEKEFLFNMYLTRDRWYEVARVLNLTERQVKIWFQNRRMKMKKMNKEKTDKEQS
HESX1, sequence (Q9UBX0 95-180 F115L): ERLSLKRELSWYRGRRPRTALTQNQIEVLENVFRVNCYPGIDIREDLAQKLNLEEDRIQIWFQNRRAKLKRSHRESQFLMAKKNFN

GCATATGA
binding signal [1]: 8.94 upbm affinity estimate (log intensity, higher = more binding, comparable within an allelic series)
binding signal [2]: 8.6 upbm affinity estimate (log intensity, higher = more binding, comparable within an allelic series)
binding signal [3]: 8.79 upbm affinity estimate (log intensity, higher = more binding, comparable within an allelic series)

ATAACGTG
binding signal [1]: 9.01 upbm affinity estimate (log intensity, higher = more binding, comparable within an allelic series)
binding signal [2]: 8.66 upbm affinity estimate (log intensity, higher = more binding, comparable within an allelic series)
binding signal [3]: 8.79 upbm affinity estimate (log intensity, higher = more binding, comparable within an allelic series)

AAGTAAAT
binding signal [1]: 10.5 upbm affinity estimate (log intensity, higher = more binding, comparable within an allelic series)
binding signal [2]: 10.2 upbm affinity estimate (log intensity, higher = more binding, comparable within an allelic series)
binding signal [3]: 10.2 upbm affinity estimate (log intensity, higher = more binding, comparable within an allelic series)

CAATCTAG
binding signal [1]: 9.1 upbm affinity estimate (log intensity, higher = more binding, comparable within an allelic series)
binding signal [2]: 8.87 upbm affinity estimate (log intensity, higher = more binding, comparable within an allelic series)
binding signal [3]: 8.9 upbm affinity estimate (log intensity, higher = more binding, comparable within an allelic series)

CGCCGCTC
binding signal [1]: 7.19 upbm affinity estimate (log intensity, higher = more binding, comparable within an allelic series)
binding signal [2]: 7.18 upbm affinity estimate (log intensity, higher = more binding, comparable within an allelic series)
binding signal [3]: 7.31 upbm affinity estimate (log intensity, higher = more binding, comparable within an allelic series)

CATTACGC
binding signal [1]: 11.1 upbm affinity estimate (log intensity, higher = more binding, comparable within an allelic series)
binding signal [2]: 10.6 upbm affinity estimate (log intensity, higher = more binding, comparable within an allelic series)
binding signal [3]: 10.7 upbm affinity estimate (log intensity, higher = more binding, comparable within an allelic series)

ATGATGAA
binding signal [1]: 9.52 upbm affinity estimate (log intensity, higher = more binding, comparable within an allelic series)
binding signal [2]: 9.3 upbm affinity estimate (log intensity, higher = more binding, comparable within an allelic series)
binding signal [3]: 9.22 upbm affinity estimate (log intensity, higher = more binding, comparable within an allelic series)

CGAAGCAG
binding signal [1]: 6.89 upbm affinity estimate (log intensity, higher = more binding, comparable within an allelic series)
binding signal [2]: 7.23 upbm affinity estimate (log intensity, higher = more binding, comparable within an allelic series)
binding signal [3]: 7.1 upbm affinity estimate (log intensity, higher = more binding, comparable within an allelic series)

CTGAGCCC
binding signal [1]: 7.3 upbm affinity estimate (log intensity, higher = more binding, comparable within an allelic series)
binding signal [2]: 7.49 upbm affinity estimate (log intensity, higher = more binding, comparable within an allelic series)
binding signal [3]: 7.38 upbm affinity estimate (log intensity, higher = more binding, comparable within an allelic series)

GTGATAAC
binding signal [1]: 9.19 upbm affinity estimate (log intensity, higher = more binding, comparable within an allelic series)
binding signal [2]: 8.78 upbm affinity estimate (log intensity, higher = more binding, comparable within an allelic series)
binding signal [3]: 8.95 upbm affinity estimate (log intensity, higher = more binding, comparable within an allelic series)

CGGGGGAC
binding signal [1]: 7.24 upbm affinity estimate (log intensity, higher = more binding, comparable within an allelic series)
binding signal [2]: 7.14 upbm affinity estimate (log intensity, higher = more binding, comparable within an allelic series)
binding signal [3]: 6.94 upbm affinity estimate (log intensity, higher = more binding, comparable within an allelic series)

CTGTAAAA
binding signal [4]: 11.6 upbm affinity estimate (log intensity, higher = more binding, comparable within an allelic series)

CGTGGGAA
binding signal [5]: 10.6 upbm affinity estimate (log intensity, higher = more binding, comparable within an allelic series)
binding signal [6]: 10.6 upbm affinity estimate (log intensity, higher = more binding, comparable within an allelic series)

CGACCTAG
binding signal [5]: 10.6 upbm affinity estimate (log intensity, higher = more binding, comparable within an allelic series)
binding signal [6]: 10.6 upbm affinity estimate (log intensity, higher = more binding, comparable within an allelic series)

TCTGGGCA
binding signal [5]: 10.6 upbm affinity estimate (log intensity, higher = more binding, comparable within an allelic series)
binding signal [6]: 10.6 upbm affinity estimate (log intensity, higher = more binding, comparable within an allelic series)

ATTAAAAA
binding signal [7]: 11 upbm affinity estimate (log intensity, higher = more binding, comparable within an allelic series)

ACTTAAGG
binding signal [8]: 10.6 upbm affinity estimate (log intensity, higher = more binding, comparable within an allelic series)

AACACTTG
binding signal [8]: 10.8 upbm affinity estimate (log intensity, higher = more binding, comparable within an allelic series)

CTTATTAA
binding signal [9]: 7.74 upbm affinity estimate (log intensity, higher = more binding, comparable within an allelic series)

AAGTGCCA
binding signal [5]: 12.6 upbm affinity estimate (log intensity, higher = more binding, comparable within an allelic series)
binding signal [6]: 12.8 upbm affinity estimate (log intensity, higher = more binding, comparable within an allelic series)

AGAGAGGA
binding signal [5]: 11.5 upbm affinity estimate (log intensity, higher = more binding, comparable within an allelic series)
binding signal [6]: 11.6 upbm affinity estimate (log intensity, higher = more binding, comparable within an allelic series)

AAACACTT
binding signal [8]: 10.9 upbm affinity estimate (log intensity, higher = more binding, comparable within an allelic series)

CCGAGTAC
binding signal [5]: 11.5 upbm affinity estimate (log intensity, higher = more binding, comparable within an allelic series)
binding signal [6]: 11.6 upbm affinity estimate (log intensity, higher = more binding, comparable within an allelic series)

GTTTACAA
binding signal [4]: 11.6 upbm affinity estimate (log intensity, higher = more binding, comparable within an allelic series)

CGGGCAGC
binding signal [5]: 10.6 upbm affinity estimate (log intensity, higher = more binding, comparable within an allelic series)
binding signal [6]: 10.5 upbm affinity estimate (log intensity, higher = more binding, comparable within an allelic series)

CGAAGTGC
binding signal [5]: 12.5 upbm affinity estimate (log intensity, higher = more binding, comparable within an allelic series)

GAGTACAC
binding signal [5]: 12.1 upbm affinity estimate (log intensity, higher = more binding, comparable within an allelic series)
binding signal [6]: 12.2 upbm affinity estimate (log intensity, higher = more binding, comparable within an allelic series)

AGCCGCGC
binding signal [5]: 10.5 upbm affinity estimate (log intensity, higher = more binding, comparable within an allelic series)
binding signal [6]: 10.5 upbm affinity estimate (log intensity, higher = more binding, comparable within an allelic series)

ATTATTAG
binding signal [10]: 10.9 upbm affinity estimate (log intensity, higher = more binding, comparable within an allelic series)

AAGTGTCT
binding signal [8]: 10.6 upbm affinity estimate (log intensity, higher = more binding, comparable within an allelic series)

GAAGTGGC
binding signal [5]: 12.7 upbm affinity estimate (log intensity, higher = more binding, comparable within an allelic series)
binding signal [6]: 12.8 upbm affinity estimate (log intensity, higher = more binding, comparable within an allelic series)

AAATTATT
binding signal [9]: 7.73 upbm affinity estimate (log intensity, higher = more binding, comparable within an allelic series)

CAAACCAG
binding signal [5]: 10.6 upbm affinity estimate (log intensity, higher = more binding, comparable within an allelic series)
binding signal [6]: 10.7 upbm affinity estimate (log intensity, higher = more binding, comparable within an allelic series)

CAAGTGTC
binding signal [8]: 10.6 upbm affinity estimate (log intensity, higher = more binding, comparable within an allelic series)

AATTACAA
binding signal [11]: 12.9 upbm affinity estimate (log intensity, higher = more binding, comparable within an allelic series)

AAGTGTTC
binding signal [8]: 10.8 upbm affinity estimate (log intensity, higher = more binding, comparable within an allelic series)

CATATTAG
binding signal [10]: 10.9 upbm affinity estimate (log intensity, higher = more binding, comparable within an allelic series)

CTCTTGCC
binding signal [5]: 11.4 upbm affinity estimate (log intensity, higher = more binding, comparable within an allelic series)
binding signal [6]: 11.5 upbm affinity estimate (log intensity, higher = more binding, comparable within an allelic series)

CCCCGCAA
binding signal [5]: 10.7 upbm affinity estimate (log intensity, higher = more binding, comparable within an allelic series)
binding signal [6]: 10.7 upbm affinity estimate (log intensity, higher = more binding, comparable within an allelic series)

AAGGAGTG
binding signal [5]: 11.9 upbm affinity estimate (log intensity, higher = more binding, comparable within an allelic series)
binding signal [6]: 12 upbm affinity estimate (log intensity, higher = more binding, comparable within an allelic series)

ACTATTAA
binding signal [4]: 11.6 upbm affinity estimate (log intensity, higher = more binding, comparable within an allelic series)

CCAGGTTA
binding signal [5]: 10.6 upbm affinity estimate (log intensity, higher = more binding, comparable within an allelic series)
binding signal [6]: 10.8 upbm affinity estimate (log intensity, higher = more binding, comparable within an allelic series)

ACACTTAC
binding signal [8]: 10.6 upbm affinity estimate (log intensity, higher = more binding, comparable within an allelic series)
binding signal [5]: 12.5 upbm affinity estimate (log intensity, higher = more binding, comparable within an allelic series)

CCAGGCAA
binding signal [5]: 10.7 upbm affinity estimate (log intensity, higher = more binding, comparable within an allelic series)
binding signal [6]: 10.6 upbm affinity estimate (log intensity, higher = more binding, comparable within an allelic series)

GGTTGAAC
binding signal [5]: 10.6 upbm affinity estimate (log intensity, higher = more binding, comparable within an allelic series)
binding signal [6]: 10.6 upbm affinity estimate (log intensity, higher = more binding, comparable within an allelic series)

AAGTGCTA
binding signal [8]: 10.6 upbm affinity estimate (log intensity, higher = more binding, comparable within an allelic series)

ATAAAATC
binding signal [7]: 11.1 upbm affinity estimate (log intensity, higher = more binding, comparable within an allelic series)

ATAAAAAA
binding signal [7]: 11.1 upbm affinity estimate (log intensity, higher = more binding, comparable within an allelic series)

GAGTGCAC
binding signal [5]: 12.2 upbm affinity estimate (log intensity, higher = more binding, comparable within an allelic series)
binding signal [6]: 12.4 upbm affinity estimate (log intensity, higher = more binding, comparable within an allelic series)

CCTGCCCG
binding signal [5]: 10.7 upbm affinity estimate (log intensity, higher = more binding, comparable within an allelic series)
binding signal [6]: 10.7 upbm affinity estimate (log intensity, higher = more binding, comparable within an allelic series)

AATAAATT
binding signal [7]: 11.1 upbm affinity estimate (log intensity, higher = more binding, comparable within an allelic series)

ACAAGTGT
binding signal [8]: 10.6 upbm affinity estimate (log intensity, higher = more binding, comparable within an allelic series)

AGTGGTCC
binding signal [5]: 11.9 upbm affinity estimate (log intensity, higher = more binding, comparable within an allelic series)
binding signal [6]: 11.9 upbm affinity estimate (log intensity, higher = more binding, comparable within an allelic series)

CATCACTA
binding signal [5]: 11.5 upbm affinity estimate (log intensity, higher = more binding, comparable within an allelic series)
binding signal [6]: 11.5 upbm affinity estimate (log intensity, higher = more binding, comparable within an allelic series)

GACGAACC
binding signal [5]: 10.6 upbm affinity estimate (log intensity, higher = more binding, comparable within an allelic series)
binding signal [6]: 10.5 upbm affinity estimate (log intensity, higher = more binding, comparable within an allelic series)

AGAGGGCA
binding signal [5]: 11.8 upbm affinity estimate (log intensity, higher = more binding, comparable within an allelic series)
binding signal [6]: 11.8 upbm affinity estimate (log intensity, higher = more binding, comparable within an allelic series)

ATGCCGAC
binding signal [5]: 10.6 upbm affinity estimate (log intensity, higher = more binding, comparable within an allelic series)
binding signal [6]: 10.6 upbm affinity estimate (log intensity, higher = more binding, comparable within an allelic series)

CGCCAGCC
binding signal [5]: 10.7 upbm affinity estimate (log intensity, higher = more binding, comparable within an allelic series)
binding signal [6]: 10.6 upbm affinity estimate (log intensity, higher = more binding, comparable within an allelic series)

TAAGAACA
binding signal [5]: 11.4 upbm affinity estimate (log intensity, higher = more binding, comparable within an allelic series)
binding signal [6]: 11.5 upbm affinity estimate (log intensity, higher = more binding, comparable within an allelic series)

ACCGCTGG
binding signal [5]: 10.5 upbm affinity estimate (log intensity, higher = more binding, comparable within an allelic series)
binding signal [6]: 10.5 upbm affinity estimate (log intensity, higher = more binding, comparable within an allelic series)

CGCGGCCG
binding signal [5]: 10.2 upbm affinity estimate (log intensity, higher = more binding, comparable within an allelic series)
binding signal [6]: 10.2 upbm affinity estimate (log intensity, higher = more binding, comparable within an allelic series)

CTGCATCC
binding signal [5]: 10.6 upbm affinity estimate (log intensity, higher = more binding, comparable within an allelic series)
binding signal [6]: 10.7 upbm affinity estimate (log intensity, higher = more binding, comparable within an allelic series)

AAGCCGCC
binding signal [5]: 10.7 upbm affinity estimate (log intensity, higher = more binding, comparable within an allelic series)
binding signal [6]: 10.7 upbm affinity estimate (log intensity, higher = more binding, comparable within an allelic series)

CGGCTGGC
binding signal [5]: 10.4 upbm affinity estimate (log intensity, higher = more binding, comparable within an allelic series)
binding signal [6]: 10.4 upbm affinity estimate (log intensity, higher = more binding, comparable within an allelic series)

— paper PMC11006913
